Screens (PubChem BioAssay)
HPGD inh: qHTS Assay for Inhibitors of HPGD (15-Hydroxyprostaglandin Dehydrogenase); 15-hydroxyprostaglandin dehydrogenase [NAD(+)] (Homo sapiens), P15428; purified HPGD, NADH fluorescence kinetic, PGE2 substrate; Potency, µM, inactives show at the top dose activity change, negative = inhibition, actives largely listed as inhibitors; 4.3% of 150,000 active; AID 894, 2007; active = well fitted inhibition curve with a large enough effect, not every such curve was filed as active; inconclusive = small, poorly fitted or top-dose-only effect, or another doubt; inactive = no such curve, though single readings can be large or run the other way
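NADH formation kinetics: reaction with 30 uM PGE2 and 1 mM NAD+ (final), 20 nM enzyme, Tris-HCl pH 8 with Tween 20, after 15 min compound preincubation at room temperature. Fluorescence change, last versus first of five reads.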
Tau fibril ThT: qHTS for Inhibitors of Tau Fibril Formation, Thioflavin T Binding | 2.1% of 270,000 active | AID 1460, 2008 | recombinant tau K18 P301L, heparin-induced fibrillization, ThT fluorescence | Microtubule-associated protein tau (Homo sapiens), P10636 | Potency, µM (series often up to 57.4 µM), inactives show at the top dose activity, negative = inhibition, most hits filed as inhibitors; note: nearly all actives have a fitted effect of over 55% in size
Target sequence (P10636 561-689 P618L limits assumed): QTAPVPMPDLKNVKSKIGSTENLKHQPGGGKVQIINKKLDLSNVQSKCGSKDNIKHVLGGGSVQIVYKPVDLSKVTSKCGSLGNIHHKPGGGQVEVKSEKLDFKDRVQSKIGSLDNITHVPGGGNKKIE
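Fibril formation assay: tau K18 P301L at 15 uM with trace Alexa 594 label, heparin inducer 20 uM, pH 7 sodium acetate buffer, 37 C for 6 hr; endpoint ThT signal.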
ALDH1A1 block: qHTS Assay for Inhibitors of Aldehyde Dehydrogenase 1 (ALDH1A1). Purified ALDH1A1, NADH fluorescence, propionaldehyde substrate. AID 1030, 2008. Potency, µM (highest dose often 75.3 µM), without a hit: at the top dose activity, negative = inhibition, usual class: inhibitors. 7.3% of 220,000 active; active = well fitted inhibition curve with a large enough effect, not every such curve was filed as active; inconclusive = small, poorly fitted or top-dose-only effect, or another doubt; inactive = no such curve, though single readings can be large or run the other way;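 note: plate controls were no enzyme wells and a reference inhibitor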
Target sequence (P00352 whole entry, looked up): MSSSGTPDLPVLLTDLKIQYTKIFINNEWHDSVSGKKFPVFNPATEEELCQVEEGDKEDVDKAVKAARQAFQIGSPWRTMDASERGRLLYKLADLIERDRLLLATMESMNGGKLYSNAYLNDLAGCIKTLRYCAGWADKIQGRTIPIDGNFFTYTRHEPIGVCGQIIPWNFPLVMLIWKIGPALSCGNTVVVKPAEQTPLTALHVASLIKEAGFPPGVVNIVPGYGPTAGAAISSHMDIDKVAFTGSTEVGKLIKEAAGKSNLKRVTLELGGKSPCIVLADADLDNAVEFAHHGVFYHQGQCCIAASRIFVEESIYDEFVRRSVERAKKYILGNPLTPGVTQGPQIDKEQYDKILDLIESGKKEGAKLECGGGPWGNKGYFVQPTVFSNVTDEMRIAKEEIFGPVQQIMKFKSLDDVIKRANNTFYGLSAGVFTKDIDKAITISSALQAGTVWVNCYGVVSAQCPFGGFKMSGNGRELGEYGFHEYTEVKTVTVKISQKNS
Tau fluor cs: Counterscreen qHTS for Inhibitors of Tau Fibril Formation, Fluorescence Polarization. tau K18 P301L (four-repeat tau fragment) Alexa594 fluorescence, heparin fibrillization. Potency, µM (series often up to 57.7 µM), for the others: at the highest dose activity change, negative = decrease. 0.93% of 280,000 active. AID 1463, 2008; note: nearly all actives have a fitted effect of over 55% in size
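Human K18 P301L tau (15 uM unlabeled plus 0.24 uM Alexa 594-labeled, final) in 100 mM sodium acetate pH 7 was mixed with compound and 20 uM heparin and incubated 6 hr at 37 C.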
Tau fibril FP: qHTS for Inhibitors of Tau Fibril Formation, Fluorescence Polarization; Microtubule-associated protein tau (Homo sapiens), P10636; K18 P301L tau heparin fibrillization, Alexa594 FP, 6 h; Potency, µM (series often up to 57.7 µM), inactives show top-dose activity, negative = inhibition, most hits filed as inhibitors; 0.39% of 280,000 active; AID 1468, 2008; note: nearly all actives have a fitted effect of over 55% in size
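Recombinant K18 P301L […], labeled with Alexa 594 at 0.24 uM over 15 uM unlabeled; heparin inducer 20 uM final; 37 C, 6 hr; FP endpoint.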
NPSR antagonist: qHTS Assay for Antagonists of the Neuropeptide S Receptor: cAMP Signal Transduction. Q6W5P4. CHO-NPSR cells, cAMP TR-FRET, antagonist mode. Potency, µM (titrated, usually from 38.3 µM), for inactives: at the highest dose activity change, negative = inhibition, hits mostly inhibitors. AID 1461, 2008. 1% of 220,000 active; note: nearly all actives have a fitted effect of over 50% in size
An asterisk follows results filed as active; ? = inconclusive; . = no result given; [ ] = remark or other dose. Compounds with a hit are over-represented: about 9.5% of the library has one in this group of screens. Unless noted, calls come from the whole dose curve; as a rule, active = well fitted curve in the direction sought with a large enough effect; inconclusive = small, poorly fitted or top-dose-only effect, or another doubt; inactive = no such curve, though single readings can be large; an effect the other way counts as inactive or inconclusive. Unless noted, % is set by controls: 0 for no effect and ±100 for the full control effect; potency is the fitted concentration of half-maximal effect.

SMILES	HPGD inh	Tau fibril ThT	ALDH1A1 block	Tau fluor cs	Tau fibril FP	NPSR antagonist
Cc1ccsc1/C=N/Nc1nc2ccccc2s1	?	8.0%	-4.2%	-1.7%	?	-21.6%
CCOc1ccccc1NC(=O)c1c(NCc2cccs2)sc2c1CCCCC2	.	-17.1%	.	-20.4%	10.6%	.
C=CCOc1c(Br)cc(CNn2cn[nH]c2=S)cc1OC	.	-6.8%	8.4%	-4.2%	1.4%	-3.2%
COc1ccc(/C=C2\S/C(=N/S(=O)(=O)c3cccs3)NC2=O)cc1	.	-10.1%	?	4.4%	10.2%	-43.2%
Cc1cc(C)[n+]2[nH]c(N)c(N=Nc3ccccc3)c2n1	.	15.8µM*	.	-20.9%	4.0%	38.3%
COc1cccc(C(CC(=O)NCC2CCCO2)NS(=O)(=O)c2ccc(C)cc2)c1OC (stereo not drawn)	-3.3%	-5.7%	9.7%	-5.1%	-5.9%	-11.3%[46.1 µM]
COC(=O)C12CC3(CCC4C5C(C(OCc6ccccc6)C41)C52)OCCO3 (stereo not drawn)	.	-10.0%[11.5 µM]	11.0%[13.5 µM]	-12.3%[11.6 µM]	0.9%[11.6 µM]	.
O=C(C1COc2ccccc2O1)N1CCCC1 (stereo not drawn)	12.6µM*	-8.0%	?	-9.5%	-5.0%	-2.5%[46.1 µM]
CCOc1ccc(C(C#N)N2CCOCC2)cc1OC (stereo not drawn)	-13.4%	-0.9%	10µM*	-3.2%	-1.3%	-14.1%[46.1 µM]
O=C(COC(=O)CCC(=O)c1ccc(Cl)cc1)NC1CC1	.	7.5%	0.1%	5.0%	4.5%	-15.9%
CNc1ccc(Br)cc(C(=O)/C=C/c2ccc(OC)cc2OC)c1=O	14.1µM*	11.2µM*	?	?	?	-27.8%
Oc1ccc(/C=C/c2ccc3ccccc3n2)cc1	.	?	?	?	6.8%	-15.1%
O=C(NC1CCCCC1)c1ccc(Cc2nc3ccccc3[nH]2)cc1	-3.5%	.	5.4%	.	.	.
COc1cccc(CNC(=O)CCn2cccn2)c1	.	4.9%	.	6.7%	0.2%	.
COc1ccc(OC)c(NC(=O)C2COc3ccccc3O2)c1 (stereo not drawn)	-14.2%	?	?	-10.5%	4.8%	-27.1%[46.1 µM]
COc1ccc(CNC(=O)C2COc3ccccc3O2)c(OC)c1 (stereo not drawn)	4.47µM*	-9.6%	?	-7.2%	-1.1%	-19.4%[46.1 µM]
Cc1ccc2cccnc2c1NC(=S)NC(=O)c1ccccc1	-19.6%	-17.3%	28.2µM*	-10.2%	0.7%	-4.3%[46.1 µM]
COC(=O)CCC(=O)Nc1sc(C)c(C)c1C(N)=O	14.1µM*	?	12.6µM*	7.7%	-5.1%	1.0%[46.1 µM]
COc1cccc(CNC(=O)C2=C(C)C(=O)OC23CCC(C)CC3)c1 (stereo not drawn)	-2.7%	-4.0%	-10.8%	-21.0%	4.2%	0.2%[46.1 µM]
CCCc1cc(C(=O)Nc2sc(C)c(CC)c2C#N)no1	-26.2%	-12.5%	28.2µM*	-4.7%	-11.3%	-0.3%[46.1 µM]
CN(C)S(=O)(=O)c1ccc(C(=O)Nc2ccc(S(=O)(=O)NC3=NCCCCC3)cc2)cc1	-31.1%	-5.0%	?	-2.7%	-2.6%	-1.5%[46.1 µM]
CNC(=O)CSc1nnc(-c2ccco2)n1-c1ccccc1OC	-5.4%	-4.4%	20µM*	5.9%	6.1%	14.4%[46.1 µM]
c1ccc(OCc2nn3c(C4CCCCC4)nnc3s2)cc1	-23.0%	-11.3%	?	0.1%	-0.4%	-4.0%[46.1 µM]
O=C1CSC(=S)N1/N=C/c1cccnc1	.	.	.	-23.3%	?	17.5%
C[C@@H](N)/C(N)=N/O	-8.8%	.	-7.1%[13.5 µM]	.	.	.
SMILES	HPGD inh	Tau fibril ThT	ALDH1A1 block	Tau fluor cs	Tau fibril FP	NPSR antagonist
COc1ccc(CCN(C(=S)Nc2ccccc2)C2CC(=O)N(c3ccccc3)C2=O)cc1 (stereo not drawn)	-9.3%	3.6%	8.2%	?	-18.4%	?
Nc1c(-c2nc(-c3cccs3)no2)nnn1-c1cccc(Cl)c1	.	-0.5%	.	-6.7%	-14.6%	.
CCOc1cc(C(=O)NC(=S)Nn2cnnc2)cc(OCC)c1OCC	.	-3.0%	11.2µM*	-2.3%	2.3%	1.4%
O=C(CSc1nnc(-c2ccc3c(c2)OCCO3)o1)N1CCCC1	-25.3%	-3.0%	25.1µM*	2.3%	-10.1%	-15.3%[46.1 µM]
O=S(=O)(CCN(CCS(=O)(=O)C(F)(F)F)CC1CCCO1)C(F)(F)F (stereo not drawn)	-13.0%	-16.7%	7.08µM*	6.2%	13.5%	-7.1%[46.1 µM]
CC(C)(C)c1cnnn1-c1cccc([N+](=O)[O-])c1	.	-2.6%	3.6%	-3.8%	-9.5%	-12.4%
N#C/C(=C/c1ccc(O)c([N+](=O)[O-])c1)C(=O)Nc1ccccc1	.	8.91µM*	?	?	8.1%	-44.8%
CCC1CCCCN1Cc1cn2c(-c3ccc(Br)cc3)nnc2s1 (stereo not drawn)	.	-4.8%	.	-6.4%	-1.7%	.
C=CCNC(=S)NS(=O)(=O)c1cccs1	.	-0.4%	17.8µM*	0.1%	0.5%	10.0%
CCC(C)(C)C1CCC(=NNC(=O)c2ccoc2C)CC1 (stereo not drawn)	-22.6%	-5.4%	25.1µM*	-5.4%	-4.6%	-7.0%[46.1 µM]
Cc1cc(NS(=O)(=O)c2ccc(NC(=O)COc3ccc(Cl)cc3)cc2)nc(C)n1	.	1.4%	.	-7.5%	-9.0%	.
Cc1ccc(-c2nnc3sc(CCc4ccccc4)nn23)cc1	14.1µM*	-8.0%	3.55µM*	-6.5%	-11.6%	-23.1%[46.1 µM]
COc1cccc(C2C(C#N)=C(N)SC(c3ccccc3)C2[N+](=O)[O-])c1 (stereo not drawn)	.	4.2%	5.62µM*	1.9%	2.3%	-26.0%
CC[C@H](C(=O)c1cccs1)C(O)(C(F)(F)F)C(F)(F)F	-5.9%	.	-8.5%[13.5 µM]	.	.	.
C[C@@H]1Cc2ccccc2N1NC(=O)c1ccc(Cl)c(S(N)=O)c1 (stereo partly drawn)	-1.3%	.	7.94µM*	.	.	.
CCOC(=O)C12CC1/C(=N/O)c1ccccc1O2 (stereo not drawn)	-10.8%	-5.8%	-6.0%	-10.4%	-9.9%	-8.1%[46.1 µM]
CC1(C)OC(=O)C(=CNc2ccccc2F)C(=O)O1	-7.1%	-2.9%	?	1.5%	3.5%	-7.0%[46.1 µM]
C/C(=N\Nc1ccc(F)cc1F)c1ccc(Br)s1	.	?	12.6µM*	?	8.4%	-11.5%
COc1cccc(C2CC(C(F)(F)F)n3ncc(C(=O)NCC4CCCO4)c3N2)c1 (stereo not drawn)	14.1µM*	3.8%	2.7%	1.7%	-0.3%	-5.9%[46.1 µM]
